{
  "source": "PubChem BioAssay AID651784",
  "about": "(National Center for Advancing Translational Sciences (NCATS), 2012)",
  "note": "Inconclusive results are not listed. Active and inactive are the calls of the source. Calls follow the shape of the dose curve; as a rule, active = well fitted inhibition curve with a large enough effect; inconclusive = small, poorly fitted or top-dose-only effect; inactive = no such curve, though single readings can be large or run the other way. Potency is read from the fitted curve at half-maximal effect.",
  "data": [
    {"test": "Acumen qHTS Assay for Inhibitors of the mTORC1 Signaling Pathway in MEF (Tsc2-/-, p53-/-) Cells: Hit Validation; also: nearly all actives have a fitted effect of over 65% in size", "conditions": "Acumen imaging; activity change, negative = inhibition: at 37.3 µM (top of the series)", "description": "The mammalian target of rapamycin (mTOR) is an intracellular serine/threonine kinase Aberrant regulation of mTOR signaling plays a causative role in a number of human diseases, including cancer, benign tumors such as lymphangioleiomyomatosis (LAM) and Tuberous Sclerosis Complex (TSC), and metabolic diseases such as diabetes and obesity. This project aims to identify inhibitors of ribosomal protein S6 (rpS6) phosphorylation. The phosphorylation of rpS6 is a key event downstream of mTOR activation. The assay uses a phospho-specific antibody of phospho-rpS6 to detect inhibitors of mTOR activation. Mutations in the Tsc1 and Tsc2 genes are the underlying genetic lesions responsible for TSC, causing constitutive activation of the mTORC1 pathway and leading to profound effects on cell metabolism. Aberrant metabolism in cancer has recently received significant attention as a target to develop therapeutic agents in the treatment of cancer.1 As Tsc2-/- cells have lost the ability to respond to energy and growth factor deprivation, these cells are unable to properly down regulate cellular biosynthetic processes in response to metabolic stress, and are thus extremely sensitive to glucose deprivation-induced death.2 A central goal of this project is to explore the unique cell survival and metabolic properties of cells with Tsc1 or Tsc2 by screening for compounds that selectively target the Tsc2-/- MEFs by screening both Tsc2-/- and WT MEF cell lines. We hope to better understand these aspects of TSC physiology in order to exploit them for therapeutic benefit.\nNIH Molecular Libraries Probe Production Centers Network [MLPCN]\nNIH Chemical Genomics Center [NCGC]\nAssay Submitter (PI): Blenis, John; Harvard University\nFor quantitative high throughput analysis of mTORC1 signaling, we developed a cell-based assay for immuno-fluorescence based detection of rpS6 phosphorylation on the Acumen Explorer that will be used a platform for the primary small molecule screen. Mouse embryonic fibroblasts (MEFs) are cultured in 1536-well plates using DMEM + 10% FBS. Twenty-four hrs after plating, test compounds (solubilized in DMSO) are delivered and incubated with the cells for 24 hrs at 37 degree Celsius. Following the incubation, media with compound is aspirated and the cells are fixed in 4% paraformaldehyde (PFA) containing PBS + 0.2% TX-100. Next, PFA is aspirated, cells are washed two times with PBS plus 0.2% TX-100 and the cells are blocked for 1 hr at room temperature (blocking buffer: LiCOR Blocking Buffer plus 0.2% TX-100). This is followed by aspiration and staining with Alexa-488 conjugated-phospho-rpS6 Ser235/236 antibody for 2 hours at room temperature (Cell Signaling Technology # 4803, 1:50 dilution in blocking buffer). Cells are washed two times with PBS plus 0.2% TX-100, and stained with 10 uM propidium iodide (PI) for 20-25 minutes for cell number measurement (1:500 dilution of Hoescht staining is also added for IN Cell imaging). The plates are scanned on the Acumen Explorer laser scanning instrument (TTP Labtech) using the 488nm laser for simultaneous excitation of the Alexa-488 and PI. […] Fluorescence emission from the PI stain is selected using a 575-640 nm band pass filter. The normalized phospho-S6 staining is calculated as the ratio of the integrated Alexa 488 intensity divided by the integrated PI intensity for the single concentration rapamycin control (7.5 nM) and DMSO columns. […] Inhibition of the pathway is defined based on the normalized phospho-S6 intensity in rapamycin treated cells. Active cells are defined as those with a normalized phospho-S6 staining above this threshold, and each treatment is reported as the % positive cells in the well, where thresholds are defined by selecting wells with the highest and lowest signal and differentiating between the % non-active and % active populations. In addition to the pathway specific phospho-S6 endpoint, the number of PI stained cells from the Acumen is recorded as a measure of cell viability. […]", "units": {"activity change, negative = inhibition": "%"}, "values": [
      {"smiles": "Cc1cc(-c2ccc(S(=O)(=O)Nc3cccc(C)c3C)s2)on1", "Potency": "4.14 µM (active)"},
      {"smiles": "CCOC(=O)c1ccc(-c2ccc(/C=C(\\C#N)c3nc4ccc(C)cc4[nH]3)o2)cc1", "Potency": "4.14 µM (active)"},
      {"smiles": "CS(=O)c1ccc(-c2nc(-c3ccc(F)cc3)c(-c3ccncc3)[nH]2)cc1", "note": "(stereo not given)", "activity change, negative = inhibition": -5.71},
      {"smiles": "CCN1CCOC(=O)C1CC(=O)Nc1cc(Cl)ccc1C", "note": "(stereo not given)", "activity change, negative = inhibition": -93.4},
      {"smiles": "COc1cc(C(=O)NC(c2ccccc2Cl)c2cc(Cl)c3cccnc3c2O)cc(OC)c1OC", "note": "(stereo not given)", "Potency": "2.33 µM (active)"},
      {"smiles": "CN1CCN(C(CNC(=O)C(=O)Nc2cccc(Cl)c2)c2ccc3c(c2)OCO3)CC1", "note": "(stereo not given)", "activity change, negative = inhibition": -4.53},
      {"smiles": "COc1cc(Br)ccc1C1C(C(=O)Nc2ccc(C)cc2C)=C(C)Nc2nnnn21", "note": "(stereo not given)", "activity change, negative = inhibition": -23.7},
      {"smiles": "CCOc1ccc(N(Cc2ccccc2)C(=O)c2nc(S(C)(=O)=O)ncc2Cl)cc1", "Potency": "2.93 µM (active)"},
      {"smiles": "CC1=Nc2cc(C(=O)NC3CCCC3)ccc2Sc2ccc(Br)cc21", "activity change, negative = inhibition": -107},
      {"smiles": "CCS(=O)(=O)c1oc(-c2ccc(F)cc2)nc1S(=O)(=O)c1ccccc1", "Potency": "0.369 µM (active)"},
      {"smiles": "Cc1c(C(=O)OCCOc2ccccc2)[nH]c2c1C(=O)CC(c1ccccc1)C2", "note": "(stereo not given)", "Potency": "0.117 µM (active)"},
      {"smiles": "COc1ccc(NC(=O)c2c(C)oc3ccc(O)c(CN4CCCC(C)C4)c23)cc1Cl", "note": "(stereo not given)", "Potency": "9.27 µM (active)"},
      {"smiles": "Fc1ccc(Nc2nc3nonc3nc2Nc2cccc(C(F)(F)F)c2)cc1", "Potency": "1.85 µM (active)"},
      {"smiles": "COc1cccc(-n2c(-c3ccc(C)cc3)cc3c2CC(C)(C)CC3=O)c1", "activity change, negative = inhibition": -34.9},
      {"smiles": "O=C(Nc1cccc(C(F)(F)F)c1)c1cnn(-c2cccc(F)c2)c1C1CCNCC1", "activity change, negative = inhibition": -13.8},
      {"smiles": "CCS(=O)(=O)c1ccccc1C(=O)N(Cc1cccnc1)c1nc2cc(C)c(C)cc2s1", "activity change, negative = inhibition": -10},
      {"smiles": "CCN1CCN(C(=O)Cn2ncc3c4ccccc4n(Cc4c(C)cc(C)cc4C)c3c2=O)CC1", "activity change, negative = inhibition": -17.5},
      {"smiles": "CCOC(=O)c1ccc(N2C(=O)c3n[nH]c(C)c3C2c2cccc(Br)c2)cc1", "note": "(stereo not given)", "activity change, negative = inhibition": 4.8},
      {"smiles": "COc1ccccc1NC(=O)CSc1ccc(-c2ccccn2)nn1", "Potency": "11.7 µM (active)"},
      {"smiles": "COc1ccc(NC(=O)c2c(NC(=O)COc3ccccc3)sc3c2CCC(C)C3)cc1", "note": "(stereo not given)", "activity change, negative = inhibition": 6.92},
      {"smiles": "CCOC(=O)N1CCN(Cc2nc3cc(NC(=O)c4ccc([N+](=O)[O-])cc4)ccc3n2C(C)C)CC1", "activity change, negative = inhibition": -17.8},
      {"smiles": "Cc1ccc(C(C)C)c(OCC(=O)Nc2cc(-c3nc4ccccc4[nH]3)ccc2C)c1", "activity change, negative = inhibition": -3.97},
      {"smiles": "Brc1ccc(Nc2c3c(nc4nncn24)CCC3)cc1", "activity change, negative = inhibition": 7.81},
      {"smiles": "CCCCOc1ccc(Cn2c(=O)sc3ccccc32)cc1", "activity change, negative = inhibition": -17},
      {"smiles": "Cc1ccccc1OCCn1c(=N)n(C(C)C)c2ccccc21", "Potency": "8.26 µM (active)"},
      {"smiles": "COc1ccc(-c2ccc(CCC(=O)O)n2-c2ccccc2O)cc1", "activity change, negative = inhibition": -2.33},
      {"smiles": "COc1ccc(OCC(O)Cn2c(=N)n(CCN3CCCCC3)c3ccccc32)cc1", "note": "(stereo not given)", "Potency": "16.5 µM (active)"},
      {"smiles": "O=C(Nc1ccccc1F)c1nc(S(=O)(=O)Cc2ccccc2F)ncc1Cl", "Potency": "2.93 µM (active)"},
      {"smiles": "O=c1c(-c2cc(-c3ccc(F)cc3)nc3c2COc2ccc(Cl)cc2-3)coc2ccc(F)cc12", "activity change, negative = inhibition": 7.23},
      {"smiles": "Cc1cccc(OCC(O)Cn2c(=N)n(CCN3CCCCC3)c3ccccc32)c1", "note": "(stereo not given)", "Potency": "5.85 µM (active)"},
      {"smiles": "CCN(CC)CCn1c(=N)n(CCOc2ccccc2Cl)c2ccccc21", "activity change, negative = inhibition": -149},
      {"smiles": "COc1ccc(Cl)cc1S(=O)(=O)NCc1ccc2c(c1)CCN2C(=O)c1cccc(C)c1", "activity change, negative = inhibition": -22.6},
      {"smiles": "CCSc1oc(-c2ccc(F)cc2)nc1S(=O)(=O)c1ccc(C)cc1", "activity change, negative = inhibition": -25.8},
      {"smiles": "COc1ccc2nc(NC(=O)c3nc(S(=O)(=O)Cc4ccccc4F)ncc3Cl)sc2c1", "activity change, negative = inhibition": -106},
      {"smiles": "Cc1ccc2occ(CC(=O)Nc3ccc(Cl)c(C(F)(F)F)c3)c2c1", "activity change, negative = inhibition": -19.2},
      {"smiles": "Cc1c(Cl)cccc1-c1ccc(C(=O)Nc2ccc3oc(-c4cccnc4)nc3c2)o1", "activity change, negative = inhibition": -39.9},
      {"smiles": "CC(=O)C1=C(c2ccccc2)N(C(C)=O)n2c(nnc2C2CCCCC2)S1", "Potency": "7.36 µM (active)"},
      {"smiles": "CCN(c1ccccc1)S(=O)(=O)c1ccc(NC(=O)c2nc(S(C)(=O)=O)ncc2Cl)cc1", "Potency": "4.14 µM (active)"},
      {"smiles": "CCCCN(CCCNC(=O)c1cc(Nc2cccc(SC)c2)nc2ccccc12)Cc1ccccc1", "activity change, negative = inhibition": -95.1},
      {"smiles": "CCCN(CCC)CCCNC(=O)C1CCN(c2nc3ccc(CC)cc3s2)CC1", "Potency": "11.7 µM (active)"}
    ]}
  ]
}
